The assay deals with RARb homodimer (NR concentration 270 nM). Put plainly: PBM binding z-score (relative to random genomic background probes); higher = stronger binding; sequences stand for … in GC…GCGATTGACAGCGTAGAATGAAGG
In a few lines:
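Binding z-scores take random background probes as their reference. They come from custom Agilent 4×180K protein-binding microarrays incubated 1 h with ligand-free nuclear receptor dimers, with antibodies against each partner (one per run) detecting binding. Scanned fluorescence was regression-normalized.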
CTATGTAGTTTAAGGGGGTCATTCAGTTTGAAAG came in with a PBM binding z-score of 3.89.
In turn, GTACCAAGGTGAATAGGTCGTTGATGAGTAGGCG had a PBM binding z-score of 1.89.
The result for ATGGAAAGGTCGTGAGGTGAGTATACAGAAAGGC reads 3.62; that for AGAATGAGGTTACCAGAGATCAGGGAAACGCTTG, 0.721.
The same measure for CAAAGTAGGTCACGAAAGGTCAAAGTCGAATGAC: 6.1; for TCGAGTAGGTTACGGGGGCCTTCAGGGATGAAGA: 1.03; for CCGAGTAGGTTCCGAGGGGGCATTCAGTGCGAAT: 1.62.
Turning to AGAATGAGGTTAAGATTAGGGAAACAGAATACAT, the PBM binding z-score worked out at 0.693.
Regarding ATATGTATGTTAGGGTCATTCAGAAAGTAGGGAA, the PBM binding z-score is 3.03.
The same measure for ATATCTAGGTTAGGGTCATTCAGAAAGTAGGGAA: 3.56; for CGAACTAGGTCACCAGGACAGTCAAGAGGTTGGA: 3.44.
For the sequence CAAACTAGGTCACGAAAGGTCAAAATCGAATGAC, the PBM binding z-score stood at 5.7.
The result for AGTCAGAGTTCATCTAGGTAACGTAAGATATGCT reads 3.28; that for CAAAATAGGTCAAGGTCAAAGTCGGTTTGTGCCA, 5.46; that for TCGCGTAGGTTACGGGGGCATTCAGGGATGAAGA, 2.37.
For the sequence CCTGCTAGGTCTATGGTCAGCTAAAGCAGCTCGC, the PBM binding z-score amounted to 0.163.
CCGAGTAGCTTACGAGGGGGCATTCAGTGCGAAT registered a PBM binding z-score of 1.
AGATTGAGGTTACCAAAGATCAGGGAAACGCTTG came in with a PBM binding z-score of 0.91.
The same measure for GGAACGAGCGCAAAGTTGATAGCATCTGTCGACG: -0.951; for TCTAGTTGGTCAAAGGTCAAACACTCGAAATGCG: 5.02; for CTATGTAGGTTAAGGGGGTCGTTCAGTTTGAAAG: 2.42.
The result for TATACAGGATCAAAGGCCAGAGTACGAATGTCGA reads 0.878; that for TAGCCTAGGTCATTCAGGGGCCAGTATGGAAAGC, 3.26; that for CGAACTAGGTGACCAGGACAGTGAAGAGGTTGGA, 1.03.
For ACTTACGGGTCAACGAAGTTATAGCACGCGTATA, the PBM binding z-score is 3.02.
The same measure for CAAACTAGGTCACGAGGTCAAAGTCCGCTTCCCG: 5.59.
The result for AGCTCTAGGTAAAAGTTCAGTGAATCCCGAGGAT reads 2.44.
The result for CGAACTAGGTCAAAGGACACTGAAAGGCGACGTA reads 3.06.
In turn, TAGCCTAGGTCATAGGCCAGTATACCACGCGAAC gave a PBM binding z-score of 2.58.
CGAACTAGGCCACCAGGACAGTGAAGAGGTTGGA: the PBM binding z-score came out at 0.689.
Sequence ATATGTAGGTTAGGGTCATTCCGAAAGTAGGGAA registered a PBM binding z-score of 3.13.
The result for CGTCCAAGGGCAATGCTAGGTCAGTGAAAGCATT reads 3.04.
AGAATGGGGTTAAGATCAGGGAAACAGAATACAT registered a PBM binding z-score of 1.9.
The result for CCGAGTAGGTTACGAGGGGGCACTCAGTGCGAAT reads 2.29.
The same measure for TTACCAAGGTAAAAGGTCGTTGATGCACGCCTTG: 2.14; for GCTTACGGGTCAAAGGTTATGGCATGAATAGAAT: 3.46; for ACTCGGAGGACAAAGGTAAGAGCTACGCCAGTGA: 0.319.
In turn, CAATCTAGGTCACAGAGGTCAAAGTCCGTGCGTA registered a PBM binding z-score of 5.7.
As to CGAACTAGGTCACCAGGACAGTGATGAGGTTGGA, the PBM binding z-score stood at 3.53.

Source of the values: the supplement of paper PMC6555819.
